Laboratory results published in patent US20180258417, “RAPID CHARACTERIZATION OF CAS ENDONUCLEASE SYSTEMS, PAM SEQUENCES AND GUIDE RNA ELEMENTS” (PIONEER HI-BRED INTERNATIONAL, INC., published 2018).

T1: Blat Cas9 (Brevibacillus laterosporus SSP360D4)
T1 chain: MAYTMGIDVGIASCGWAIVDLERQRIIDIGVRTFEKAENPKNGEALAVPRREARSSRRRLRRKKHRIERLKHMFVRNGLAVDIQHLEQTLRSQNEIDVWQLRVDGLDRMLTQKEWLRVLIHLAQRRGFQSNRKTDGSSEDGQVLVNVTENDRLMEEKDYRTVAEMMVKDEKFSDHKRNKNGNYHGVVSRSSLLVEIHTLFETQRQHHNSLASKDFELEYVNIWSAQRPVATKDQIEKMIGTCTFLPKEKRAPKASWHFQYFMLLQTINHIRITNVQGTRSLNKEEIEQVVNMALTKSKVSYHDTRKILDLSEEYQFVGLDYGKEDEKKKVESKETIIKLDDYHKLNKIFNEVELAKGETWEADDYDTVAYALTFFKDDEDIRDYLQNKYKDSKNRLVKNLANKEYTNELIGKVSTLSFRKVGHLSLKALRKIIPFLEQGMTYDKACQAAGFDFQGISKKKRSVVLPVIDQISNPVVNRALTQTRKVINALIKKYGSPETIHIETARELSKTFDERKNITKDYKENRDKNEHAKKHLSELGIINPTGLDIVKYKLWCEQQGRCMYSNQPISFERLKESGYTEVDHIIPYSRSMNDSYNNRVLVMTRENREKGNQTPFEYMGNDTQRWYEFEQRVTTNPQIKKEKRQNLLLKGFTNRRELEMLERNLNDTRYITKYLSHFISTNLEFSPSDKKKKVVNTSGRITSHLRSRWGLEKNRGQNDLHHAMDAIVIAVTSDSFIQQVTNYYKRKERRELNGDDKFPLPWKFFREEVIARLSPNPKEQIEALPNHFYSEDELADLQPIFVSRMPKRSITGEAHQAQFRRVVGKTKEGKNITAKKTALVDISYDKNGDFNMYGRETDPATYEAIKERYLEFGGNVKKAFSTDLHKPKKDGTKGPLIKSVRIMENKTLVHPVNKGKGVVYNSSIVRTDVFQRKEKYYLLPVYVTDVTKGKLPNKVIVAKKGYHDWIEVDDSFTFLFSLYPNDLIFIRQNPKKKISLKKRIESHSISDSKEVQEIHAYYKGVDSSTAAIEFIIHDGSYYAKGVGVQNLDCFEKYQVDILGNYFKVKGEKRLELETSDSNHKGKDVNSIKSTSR

B1: Blat sgRNA direct ; T1 + GTCCCGCA PAM (ssRNA ; dsDNA)
RNA: GGGCGCUAAAGAGGAAGAGGACAGCUAUAGUUCCUUACUGAAAGGUAAGUUGCUAUAGUAAGGGCAACAGACCCGAGGCGUUGGGGAUCGCCUAGCCCGUUUUUACGGGCUCUCCCCAUAUUCAAAAUAAUGACAGACGAGCACCUUGGAGCAUUUAUUUCCGAGGUGCUUUUUUUU
DNA 1: CGCTAAAGAGGAAGAGGACAGTCCCGCA
DNA 2: TGCGGGACTGTCCTCTTCCTCTTTAGCG
modifications: [NONE]
B2: Blat sgRNA direct ; T1 + GTCCCGAC PAM (ssRNA ; dsDNA)
RNA: B1 RNA
DNA 1: CGCTAAAGAGGAAGAGGACAGTCCCGAC
DNA 2: GTCGGGACTGTCCTCTTCCTCTTTAGCG

Assays:
Blat Cas9 [1] = biological target: T1, Blat Cas9; test: cleavage_in_vitro; PAM position 7 A to C; 10 mM MgCl2, 15 C; conditions: tags: C-terminal His (pBAD24-CHis)
Text: (§1) To validate the PAM specificity for Blat Cas9, plasmids were engineered to contain mutations ([…] (reference), […], […], […], […], […] with mutations shown in bold and underlined, FIG. 39) in the most conserved residues of the PAM immediately downstream of a 20 base pair region matching the variable targeting domain T1 (SEQ ID NO: 141). In vitro cleavage reactions with the various PAM sequences were initiated by mixing supercoiled plasmid DNA with pre-assembled Blat Cas9-sgRNA complex (1:1 v/v ratio) at 15° C. The final reaction mixture contained 3 nM plasmid, 50 nM Cas9, 10 mMTris-HCl (pH 7.5 at 37° C.), 100 mM NaCl, 1 mM DTT and 10 mM MgCl2 in a 100 μI reaction volume. Aliquots were removed at timed intervals and quenched with phenol/chloroform. The aqueous phase was mixed with 3× loading dye solution (0.01% (w/v) bromophenol blue and 75 mM EDTA in 50% (v/v) glycerol) and reaction products analyzed by agarose gel electrophoresis. The amount of supercoiled (SC) form was evaluated by densitometric analysis of ethidium bromide stained gels using the software ImageJ. Values of reaction rate constants were obtained as described by Szczelkun, et al., (2014) Proc. Natl. Acad. Sci. USA 111:9798-9803). Replacement of the C nucleotide at the 5th position abolished plasmid DNA cleavage confirming its key role in Blat Cas9 PAM recognition (FIG. 39).

Blat Cas9 [2] = biological target: T1, Blat Cas9; test: cleavage_in_vitro; PAM position 8 A to C; 10 mM MgCl2, 15 C; conditions: tags: C-terminal His (pBAD24-CHis)
Text: as §1

Binder | cleavage rate decrease vs reference PAM (Blat Cas9 [1]) | binding signal (Blat Cas9 [2])
B1 | 43 fold decrease in rate | 
B2 |  | 12 fold decrease in rate
